Test results published in PubChem BioAssay AID449762 (Southern Research Specialized Biocontainment Screening …, 2010).
In all, about 330,000 compounds went through this assay and about 1,900 (0.58%) were called active. Another 4% or so got no clear call; they are omitted. These entries were drawn from the full list. Potency and affinity values are given separately. A number with no mark means an inactive call. Rule as the data show it: inconclusive = inhibition above about 70% without an active follow-up result; inactive = below that.

Assay: M. tuberculosis growth inhibition, HTS (AID 449762);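 also: bacterial growth assessed after seven days of incubation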
Details: M. tuberculosis H37Rv growth inhibition, 7H9 media; at 25 µM; stronger effect = higher value

In order of rising inhibition:
1. O=C(O)CCNS(=O)(=O)c1ccccc1C(F)(F)F  -11.5%
2. COc1ccc2c(c1O)C(=O)c1ccccc1C2=O  -7.89%
3. CCc1nc(SCC(=O)Nc2ccnc3ccccc23)n[nH]1  -7.48%
4. Cc1cc(NC(=O)CSc2cn(CCNC(=O)c3ccc(Cl)cc3)c3ccccc23)no1  -7.12%
5. Cn1cc(CNC(=O)C2CCC(=O)N(Cc3cccc(C(F)(F)F)c3)C2)cn1 (stereo not given)  -6.46%
6. C=CCN1C(=O)C(CC(=O)Nc2ccc(OC)cc2)N(Cc2ccco2)C1=S (stereo not given)  -5.03%
7. c1cc2c3c(cccc3c1)C(N1CCCCC1)=N2  -4.9%
8. COCCN(C(=O)COC(=O)CCc1ccc(OC)cc1)c1c(N)n(Cc2ccccc2)c(=O)[nH]c1=O  -4.28%
9. N#CCCn1cc(C(=O)NCc2ccccc2)c(-c2ccc3c(c2)OCCO3)n1  -3.92%
10. c1cc2c3c(cccc3c1)C(N1CCOCC1)=N2  -3.61%
11. CCN(CC(=O)Nc1ccccc1OC)C(=O)CCOc1ccc(C(C)(C)C)cc1  -2.92%
12. Cc1ccc(CSc2ncn(-c3ccccc3)n2)cc1  -2.76%
13. O=C(O)C1=C[C@H](c2coc3ccccc3c2=O)C[C@H](OCCCCO)O1  -1.88%
14. Cc1ccc(Cn2ccc(=O)c(OCc3ccccc3)c2C)cc1  -1.87%
15. CSc1ccc(CNC(=O)C2CCC(=O)N(Cc3cccc(F)c3)C2)cc1 (stereo not given)  -1.72%
16. COc1cc(CNc2ncn[nH]2)cc(Br)c1OC  -1.3%
17. FC(F)(F)c1cc(CCN2C(=S)NC[C@@H]2c2ccccc2)cc(C(F)(F)F)c1  -1.12%
18. Cc1cc(Cl)ccc1NC(=O)COC(=O)c1cc([N+](=O)[O-])ccc1N1CCOCC1  -0.98%
19. C[C@H](NC(=O)NCc1ccc(F)cc1)C(=O)O  -0.83%
20. Cc1ccc(NC(=O)CN2CCOCC2)cc1S(=O)(=O)N1CCCCC1  -0.79%
21. CCOC(=O)C1(Cc2ccc(Cl)cc2)CCN(C(=O)c2cnc(C)cn2)CC1  -0.58%
22. Cc1ccnc(NC(=O)CCCc2c[nH]c3ccccc23)c1  -0.54%
23. O=[N+]([O-])c1cc(S(=O)(=O)N2CCCCC2)ccc1NCCN1CCOCC1  -0.42%
24. O=C(CN(C(=O)CSc1nc2ccccc2o1)c1ccccc1)NC1CCCCC1  -0.41%
25. O=C(O)c1cnn2cc(-c3[nH]ncc3[N+](=O)[O-])cnc12  0.22%
26. COc1ccc(-c2c(C(=O)O)c(C(=O)O)c3n2CCC3)cc1  0.3%
27. COc1ccc2cc(C(=O)C3CCCN(C(=O)c4cncs4)C3)ccc2c1 (stereo not given)  0.43%
28. O=[N+]([O-])c1cc(-c2nnc(N3CCOCC3)c3ccccc23)ccc1N1CCOCC1  0.47%
29. CN(c1ccccc1)S(=O)(=O)c1ccc(C(=O)OCC(=O)NC(N)=O)cc1  1%
30. COc1cccc(C(=O)/C=C/Nc2ccc(S(=O)(=O)Nc3nc(C)cc(C)n3)cc2)c1  1.1%
31. Cc1cc(C)c(NC(=O)CN(C)CC(=O)Nc2cccc(S(=O)(=O)N(C)c3ccccc3)c2)c(C)c1  1.14%
32. Cc1ccc(NC(=O)CCc2c[nH]c3ccccc23)nc1  1.19%
33. CCOC(=O)N1CCN(C(=O)/C(=C/c2ccc(OC)cc2)NC(=O)c2ccccc2)CC1  1.93%
34. CC(C)(C)c1ccc(NC(=O)CCNC(=O)c2ccco2)cc1  1.96%
35. O=[N+]([O-])c1ccc(-c2nc(NCC3CCCO3)c3ccccc3n2)cc1 (stereo not given)  2.21%
36. c1ccc(NCCCNc2ccccc2)cc1  2.48%
37. O=C(NCCNC(=O)c1ccc(Cl)cc1Cl)c1ccco1  2.57%
38. CCC(=O)Nc1cccc(-c2ccc(N3CCCCC3)nn2)c1  2.67%
39. O=C1NC[C@H](c2ccccc2)N(CCc2cc(C(F)(F)F)cc(C(F)(F)F)c2)C1=O  2.8%
40. Cc1ccc2nc(NCc3ccccc3)c(C=O)c(=O)n2c1  2.81%
41. COCCCNC(=O)c1ccc(-c2csc(C)n2)cc1  2.89%
42. Cc1cc(C)c(S(=O)(=O)Nc2ccc(Cl)cn2)c(C)c1  2.9%
43. CN(CC(=O)Nc1ccccc1Cl)C(=O)CSc1ncc(C(F)(F)F)cc1Cl  3.84%
44. Cc1cccc(N2CC(C(=O)Nc3nccs3)CC2=O)c1C (stereo not given)  4.15%
45. CCCNC(=O)c1ccc2c(=O)n(Cc3ccco3)c(=S)[nH]c2c1  4.3%
46. Cc1ccc(NC(=O)NCc2ccncc2)cc1Cl  4.38%
47. O=C(Nc1cccc(-c2ccc(N3CCCCC3)nn2)c1)C(F)(F)F  5.09%
48. CN(C)S(=O)(=O)c1cccc(NC(=O)c2ccc(OC(F)(F)F)cc2)c1  5.44%
49. c1cncc(-c2nc(NCC3CCCO3)c3ccccc3n2)c1 (stereo not given)  6.22%
50. Cc1c(C)c2ccc(Oc3ccc([N+](=O)[O-])cc3C(F)(F)F)c(C)c2oc1=O  7.78%
51. CNc1c(C(=O)O)ccc2c1C(=O)c1ccccc1C2=O  9.33%
52. Nc1nc2ccccc2n1C(=O)c1cccs1  10.2%
53. Cc1ncoc1C(=O)N1CCCC(C(=O)c2ccc(-c3ccccc3)c(F)c2)C1 (stereo not given)  10.4%
54. CCN(c1ccccc1)S(=O)(=O)c1ccc(C(=O)Nc2nnc(-c3ccco3)o2)cc1  12.1%
55. Cc1c(OCc2ccccc2)c(=O)ccn1Cc1ccccc1  18%
56. COc1ccc(C(=O)n2c(N)nc3ccccc32)cc1OC  44.1%
57. Cc1cc(Cl)ccc1NC(=O)CN1CCC(C(O)(c2ccccc2)c2ccccc2)CC1  46%
58. Cc1cc(=O)oc2cc(Oc3ccc([N+](=O)[O-])cc3[N+](=O)[O-])ccc12  50.5%
59. O=C(CN1CCC(C(O)(c2ccccc2)c2ccccc2)CC1)Nc1cc(Cl)ccc1Cl  54.5%
60. CN(C)S(=O)(=O)c1ccc(C(=O)Nc2nnc(-c3ccco3)o2)cc1  70.1%
